The source of these data is PubChem BioAssay.

The structures appear in SMILES notation.

Tested on in the first assay: not listed separately
As to the kind of experiment: small-molecule binders of probe aInhba, primary screen, biochemical, small-molecule microarray, 635/667 nm fluorescence (AID 1148).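 Further: score merges 667nm spot fluorescence with signal-to-noise for antibody binding to printed compounds.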 To be noted: higher = more signal.
As for `COCCOC(=O)N1C(=O)[C@@]2(c3cc(C#CC4=CCCCC4)ccc31)[C@H](C(N)=O)[C@H]1C(=O)O[C@H](c3ccccc3)[C@H](c3ccccc3)N1[C@@H]2c1ccc(O)cc1`, the composite z-score is -0.0736. The molecule `O=C1O[C@@H](c2ccccc2)[C@@H](c2ccccc2)N2[C@@H](c3ccc(OCCO)cc3)[C@]3(C(=O)Nc4ccc(C#CC5=CCCCC5)cc43)[C@@H](C(=O)N3CCCCCCC3)[C@H]12` came in with a composite z-score of 1.93.

For `COc1ccc([Si](C)(C)[C@@H]2[C@@H](CCn3cc([C@H](O)c4ccccc4)nn3)O[C@]3(C(=O)N(Cc4cccc(N5CCC5=O)c4)c4ccccc43)[C@H]2C)cc1`, the composite z-score is -0.0477.

In another assay the target is Torsin-1A (Homo sapiens) (UniProt O14656). Put plainly: torsin A binders from cell lysate, primary screen, small-molecule microarray, wild-type, 635/667 nm (AID 1149). To be noted: COS7 hTOR1A-WT lysate, 635 nm fluorescence, higher = more signal.
Sequence of Torsin-1A (Homo sapiens) (O14656 whole entry, looked up): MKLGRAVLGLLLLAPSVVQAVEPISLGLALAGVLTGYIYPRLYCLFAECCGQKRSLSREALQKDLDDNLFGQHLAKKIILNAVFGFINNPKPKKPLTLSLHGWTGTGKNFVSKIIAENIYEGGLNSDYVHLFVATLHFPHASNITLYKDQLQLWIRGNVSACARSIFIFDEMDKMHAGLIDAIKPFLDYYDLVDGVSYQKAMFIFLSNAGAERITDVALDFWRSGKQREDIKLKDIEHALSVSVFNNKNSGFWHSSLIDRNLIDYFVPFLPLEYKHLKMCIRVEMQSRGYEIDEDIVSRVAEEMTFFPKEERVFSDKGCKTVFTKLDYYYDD
In turn, `COc1ccc([Si](C)(C)[C@@H]2[C@@H](CCO)O[C@]3(C(=O)N(Cc4cccc(N5CCOC5=O)c4)c4ccccc43)[C@H]2C)cc1` had a composite z-score of 0.531.

`COCCOC(=O)N1C(=O)[C@@]2(c3ccccc31)[C@H](C(N)=O)[C@H]1C(=O)O[C@H](c3ccccc3)[C@H](c3ccccc3)N1[C@@H]2c1ccc(O)cc1` gave a composite z-score of 0.603. With `O=C1C[C@@](C(=O)NCc2ccccc2)(c2ccc([N+](=O)[O-])cc2)[C@@H](c2ccc(CO)cc2)N1CC12CC3CC(CC(C3)C1)C2`, the composite z-score was found to be 0.352. In the case of `COCC(=C=CC[C@H](O)c1cccc(OCCO)c1)CCO`, the composite z-score was -0.744. On the same count and under the same terms, in the case of `COCCCNC(=O)[C@@]1(Cc2ccccc2CN=[N+]=[N-])N=C(c2ccc(OCCCO)cc2)O[C@H]1c1ccccc1CN=[N+]=[N-]` it was 0.0552; in that of `COC(=O)[C@]1(Cc2ccccc2)N=C(c2ccc(OCCCO)cc2)O[C@@H]1c1ccccc1N=[N+]=[N-]`, -0.0019.

As to `COC(=O)[C@@]1(Cc2ccc(F)cc2)[C@H]2c3cc(C(=O)N(C)C)n(Cc4ccc(C)o4)c3C[C@H]2CN1C(=O)c1ccccc1`, the composite z-score worked out at 4.51.

`CC(C)=CCCC(C)=CC(O)C1C=CC2C(=O)N(c3ccccc3)C(=O)C2N1Nc1ccc(C(C)C)cc1` (stereo not drawn) gave a composite z-score of -0.728. For `COc1ccccc1CN1C(=O)c2ccccc2[C@@H](C(=O)NCc2ccccc2)[C@@H]1c1ccc(CO)cc1`, the composite z-score is 0.408. The molecule `CC#CC(=O)Oc1ccc(Br)cc1C=CC(=O)OCC` displayed a composite z-score of -0.0177. Consider `O=C(NC1CC1)[C@@H]1c2ccccc2C(=O)N(C2Cc3ccccc3C2)[C@H]1c1ccc(CO)cc1`, for which the composite z-score worked out at 0.795. `COCCCNC(=O)[C@@H]1c2ccccc2C(=O)N(Cc2ccccc2OC)[C@H]1c1ccc(CO)cc1` displayed a composite z-score of 0.825.

Take `O=C(O)[C@H](Cc1ccccc1)n1cc(-c2ccccc2)nn1`: the composite z-score was found to be 0.0641. Molecule `C=CC[C@]1(C(=O)NCc2ccccc2)N=C(c2ccc(OCCCO)cc2)O[C@H]1c1ccccc1CN=[N+]=[N-]` displayed a composite z-score of -0.221. As to `CN1C(=O)C2C=CC(C(O)c3ccc(F)cc3)N(N(c3ccccc3)c3ccccc3)C2C1=O` (stereo not drawn), the composite z-score is -0.182. With `C=CCC(OC(C)=O)[C@@H]1[C@@H](N(Cc2ccc(-c3cccc(C(F)(F)F)c3)o2)C(=O)Cc2ccc(OC)cc2)c2cc(OCCCO)ccc2N1C(=O)c1ccc2ccccc2c1` (stereo partly drawn), the composite z-score was -2.27. In turn, `CN(C)CCCCCCNC(=O)[C@@H]1C[C@@H]2C(=O)N[C@@H](CCCC[N+](C)(C)C)C(=O)N2[C@@H]1c1ccc(O)cc1` showed a composite z-score of 0.659. On the same count and under the same terms, in the case of `CC(C)CNC(=O)[C@@]1(Cc2ccccc2I)c2ccccc2C(=O)N(Cc2ccccc2C(F)(F)F)[C@H]1c1ccc(CO)cc1` it was -0.177. In turn, `C=CC[C@]1(C(N)=O)N=C(c2ccc(OCCCO)cc2)O[C@H]1c1ccccc1` gave a composite z-score of 2.79.

`COCCCNC(=O)[C@@]1(Sc2ccc(C)cc2)CC(=O)N(Cc2ccccc2Cl)[C@@H]1c1ccc(CO)cc1` had a composite z-score of 0.607. As for `CCCC=C(CCC)[C@@H](NC(=O)OCC(C)C)c1ccccc1`, the composite z-score is 0.0387. `OCC1C=C(/C=C/c2ccccc2)CN1Cc1ccccc1Br` (stereo not drawn) yielded a composite z-score of -0.205. As for `CN1C(=O)C2C=CC(C(O)C=Cc3ccc([N+](=O)[O-])cc3)N(Nc3ccccc3)C2C1=O` (stereo not drawn), the composite z-score came out at 0.0394. In turn, `COC(=O)[C@@]1(Cc2ccccc2)[C@H]2c3cc(C(=O)N4CCCC4)n(Cc4ccc(O)c(OC)c4)c3C[C@H]2CN1C(=O)c1ccccc1` displayed a composite z-score of -0.0034. `CN(C)CCCCCCNC(=O)[C@@H]1C[C@@H]2C(=O)N3CCC[C@H]3C(=O)N2[C@@H]1c1ccc(O)cc1`: the composite z-score amounted to 1.4.

For `C[N+](C)(C)CCCC[C@@H]1NC(=O)[C@H]2C[C@@H](C(=O)NCCCCCCNC(=O)CS)[C@@H](c3ccc(O)cc3)N2C1=O`, the composite z-score was found to be 2.12. `COC(=O)C(CC#Cc1ccc2c(c1)[C@]1(C(=O)N2)[C@H](c2ccccc2OCCO)N2[C@H](c3ccccc3)[C@H](c3ccccc3)OC(=O)[C@H]2[C@@H]1C(=O)O)C(=O)OC` returned a composite z-score of 0.19.

As to `NCCCCCNC(=O)[C@H]1C[C@H]2C(=O)N3CCC[C@H]3C(=O)N2[C@H]1c1ccc(O)cc1`, the composite z-score turned out to be 1.66. `C=CCC(OC(C)=O)[C@@H]1[C@@H](N(Cc2ccc(-c3ccccc3)cc2)C(=O)Cc2ccc(F)cc2)c2cc(OCCCO)ccc2N1C(=O)c1ccc2ccccc2c1` (stereo partly drawn) returned a composite z-score of -0.287.

Regarding `CCOc1ccc(N2C(=O)CSC2c2cccc([N+](=O)[O-])c2)cc1` (stereo not drawn), the composite z-score came out at 0.331. Consider `C=C(CCCC)/C(=C/C[C@H](OC(C)=O)c1ccccc1OCCO)c1cnc2ccccc2c1`, for which the composite z-score stood at 0.0711. For `C=CC[C@]1(C(N)=O)COC(c2ccc(OCCCO)cc2)=N1`, the composite z-score turned out to be 1. The molecule `COCCOC(=O)N1C(=O)[C@@]2(c3cc(C#CC4=CCCCC4)ccc31)[C@H](C(N)=O)[C@H]1C(=O)O[C@H](c3ccccc3)[C@H](c3ccccc3)N1[C@@H]2c1ccc(O)cc1` showed a composite z-score of 1.03.

`O=C1O[C@@H](c2ccccc2)[C@@H](c2ccccc2)N2[C@@H](c3ccc(OCCO)cc3)[C@]3(C(=O)Nc4ccc(C#CC5=CCCCC5)cc43)[C@@H](C(=O)N3CCCCCCC3)[C@H]12`: the composite z-score turned out to be 1.58. In the case of `COc1ccc([Si](C)(C)[C@@H]2[C@@H](CCn3cc([C@H](O)c4ccccc4)nn3)O[C@]3(C(=O)N(Cc4cccc(N5CCC5=O)c4)c4ccccc43)[C@H]2C)cc1`, the composite z-score was 0.423.
